# Screens deposited in PubChem by Small Molecule Screening Facility, UW Madison.
# The sample as a whole holds a higher share of hits than the screen did.
# RMI FANCM FP: inhibitors of human RMI core complex binding to FANCM MM2; actives 0.58% (n = 70,000); AID 1159607; FP signal (polarization) at 33 µM; Fluorescence polarization, RMI core complex with F-MM2 peptide; hits give low values; in the data active means FP signal below about 40
# The depositor's hits bear a star; ! = not confirmed by another sample.
SMILES,RMI FANCM FP
N#Cc1c(=O)[nH]c(O)c2c(=N)oc3ccc(Cl)cc3c12,10*
Cc1cc(C)c(N2CCN(CC(=O)Nc3cc(Cl)ccc3Cl)CC2)c(C)c1,55
O=C(O)/C=C\C(=O)Nc1cccc2ccccc12,-3*
O=C(Cc1csc(SCc2ccc(Br)cc2)n1)NC1CCCC1,66
COC(=O)N1CCc2c(sc(NC(=O)c3cccs3)c2-c2nc3ccccc3s2)C1,76
COC(=O)/C(=C\Nc1ccc(Sc2cc(Cl)ccc2Cl)nc1)NC(=O)c1ccccc1,54
Cc1ccc(C)c(S(=O)(=O)N=C2C=C(Br)C(=O)c3ccccc32)c1,-1*
Cc1ccc(/C=N\NC(=O)c2cc([N+](=O)[O-])cc([N+](=O)[O-])c2)cc1,61
CCOC(=O)CN1C(c2ccccc2F)Nc2ccc(Br)cc2C1c1ccccc1 (stereo not given),27*
Cc1cc(C)c(C#N)c(N2CCN(c3ccccc3)CC2)n1,50
O=c1cc(O)cc(/C=C/c2ccc(O)c(O)c2)o1,15*
CCN1CCC[C@H]1CNC(=O)c1c(OC)ccc(Br)c1OC,59
CC1CCN(C(=O)c2csc(Nc3ccccc3)n2)CC1,63
O=c1/c(=C/c2ccccc2)sc2nnc(-c3ccc(Cl)cc3)n12,52
CC1(C)Cc2cccc(C(=O)NCc3cccnc3)c2O1,57
Cn1c(=O)c2c(O)c(C=NCc3ccccc3)c(=O)n(-c3ccccc3)c2n(C)c1=O,56
CNN1C(=O)c2cccc3cccc(c23)C1=O,55
COc1ccc(-c2cc(-c3ccc(Cl)cc3)nc3sc(C(=O)N4CCOCC4)c(N)c23)cc1,-18*
C[C@]12CC[C@@H]3c4ccc(OS(=O)(=O)O)cc4CC[C@H]3[C@@H]1CCC2=O,33*!
O=C(CSCc1c(F)cccc1Cl)c1ccc2c(c1)OCCO2,57
CCNc1nc(SCC(=O)NC(=O)NCc2ccccc2)nc2sc3c(c12)CCN(C)C3,5
COc1cc(C(=O)NCCn2ncc3c(N4CC(C)OC(C)C4)ncnc32)cc(OC)c1OC (stereo not given),65
COCCN1CCCc2ccc(NS(=O)(=O)c3ccc(OC)cc3)cc21,58
Oc1c(Cl)cc(Cl)cc1C=Nc1nc2c(s1)CCCC2,33
CCOC(=O)NC(=O)/C(=C/NCc1ccncc1)C(=O)OCC,53
SMILES,RMI FANCM FP
COc1ccc(/C=N\N=C2\NC(=O)C(CC(=O)Nc3sc4c(c3C#N)CCCC4)S2)cc1 (stereo not given),58
COc1ccc(Oc2ccc([N+](=O)[O-])cc2-c2nc(-c3ccccn3)no2)cc1,59
CCCN1CCCc2cc(CCNC(=O)C(=O)Nc3ccccc3OCC)ccc21,163
C[C@]12CCC3c4ccc(OC(=O)CCC(=O)O)cc4CCC3C1CCC2=O (stereo not given in full),53
CCOc1ccc(C(=O)NCCSc2ncc(-c3ccccc3)[nH]2)cc1OCC,55
CCOC(=O)c1cc2cc(Cl)ccc2o1,53
O=C(Nc1cccc(-c2nc3ccccc3[nH]2)c1)c1ccc(Cl)cc1,97
O=C(CSc1ccccc1C(=O)O)Nc1ccccc1C(F)(F)F,60
CC1(C)C2C[C@@H](O)[C@]3(C)C(CC[C@@]4(C)[C@H](c5ccoc5)OC(=O)C5OC543)[C@@]2(C)C(=O)C[C@H]1O (stereo not given in full),60
Cc1nc(C(F)(F)F)ccc1C(=O)NCCc1cccs1,57
Cc1cc(C(=O)NN)no1,55
C=CC(=O)Oc1ccc(N2C(=O)c3cccc([N+](=O)[O-])c3C2=O)cc1,58
COc1cc(Br)cc(C=Nc2ccccc2O)c1O,56
CC(C)N1CCc2c(sc(NC(=O)c3ccc(Cl)s3)c2-c2nc3ccccc3s2)C1,-19*
COc1ccc(-c2cc3ccc4c(c3oc2=O)CN(CC2CCCO2)CO4)cc1OC (stereo not given),-5
Fc1ccc(-c2nc(=S)c3c([nH]2)Oc2ccc(Br)cc2C3)cc1,26*
CCCN1CCCc2cc(CCNC(=O)COc3ccccc3F)ccc21,63
CCSc1nnc(NC(=O)CSc2ncnc3c2cnn3-c2ccccc2)s1,55
Cc1ccc(S(=O)(=O)N2N=C(c3cccc(NS(C)(=O)=O)c3)CC2c2cccc([N+](=O)[O-])c2)cc1 (stereo not given),55
COc1ccccc1N=Cc1ccccc1OC(=O)c1ccccc1Br,58
Fc1ccc(-c2csc(N/N=C\c3ccccc3)n2)cc1,56
Cc1cc(C)cc(NC(=O)Cn2nc(C3CC3)c3cnn(-c4ccc(F)cc4)c3c2=O)c1,126
COc1ccccc1CNC(=O)Nc1c[nH]c2ccccc12,62
Cc1cc(O)c2c(c1)Cc1cccc(O)c1C2=O,-15*
CC1CCc2oc3c(cc(NS(=O)(=O)c4ccc(Br)cc4)c4ccccc43)c2C1 (stereo not given),35
SMILES,RMI FANCM FP
CCNc1[nH]c(=S)nc2sc3c(c12)CCN(C)C3,-15*
CCNc1nc(NCC)n2c(SCC(=O)c3ccc(OC)c(OC)c3)nnc2n1,59
COc1ccccc1CNC(=O)c1cnc2sc(C)cn2c1=O,56
Cc1onc(-c2ccccc2)c1C(=O)NNC(=O)C1CC1,61
CCOC=Nc1oc(-c2ccccc2)nc1C#N,61
CCOC(=O)c1[nH]c2c(c1C)C(=O)CCC2,59
O=C(O)C1(CCc2ccc(Br)cc2)CCNCC1,73
O=c1c2cnn(-c3ccccc3)c2nnn1/N=C\c1ccc([N+](=O)[O-])cc1,43
Cc1nc(Cl)c2c3c(sc2n1)CCCC3,57
O=C(Nc1nc(-c2cccs2)cs1)c1cc([N+](=O)[O-])cc([N+](=O)[O-])c1,55
COc1ccc(F)cc1S(=O)(=O)N1CCN(c2ccc(-c3ccc(F)cc3)nn2)CC1,81
O=C1OC(=O)c2c(Oc3ccccc3)cc3c4c(c(Oc5ccccc5)cc1c24)C(=O)OC3=O,30*
Cc1nc2ccc(NC(=O)c3ccccc3F)cc2c(=O)n1-c1ccccc1,62
NC(CO)C(=O)NNCc1ccc(O)c(O)c1O (stereo not given),-13*!
CC(=O)O[C@H]1C[C@@H]2CC[C@@H]3[C@H](CC[C@@]4(C)[C@H]3C[C@H]([N+]3(C)CCCCC3)[C@@H]4OC(C)=O)[C@@]2(C)C[C@@H]1N1CCCCC1,74
O=C(O)CCN1C(=O)/C(=C\c2cccnc2)SC1=S,62
Cc1cc(Nc2ccc(N(C)C)cc2)c2ccc(C(F)(F)F)cc2n1,19*
CC(C)(C)c1ccc(-n2cccc2)c([N+](=O)[O-])c1,48
CCCn1c(Sc2ccc([N+](=O)[O-])cc2[N+](=O)[O-])nc2ccccc21,51
Cc1onc(-c2c(Cl)cccc2Cl)c1C(=O)N[C@@H]1C(=O)N2[C@@H]1SC(C)(C)[C@@H]2C(=O)O,65
CCCN1CCCc2cc(CCNC(=O)CC(C)(C)C)ccc21,77
CC(C)C(=O)Nc1ccc(S(=O)(=O)NCc2ccsc2)cc1,67
COC(=O)c1ccc(CSc2nnc(CNC(=O)c3cccc([N+](=O)[O-])c3C)o2)o1,55
CC(=O)N1CCc2c(sc(NC(=O)CS(=O)(=O)c3ccc(Cl)cc3)c2C(N)=O)C1,15*
COc1cc(C(=O)Nc2cccc(-c3cn4ccsc4n3)c2)c([N+](=O)[O-])cc1OC,65
N=c1c2cnn(-c3ccccc3)c2ncn1/N=C\c1ccc([N+](=O)[O-])cc1,39*
COC(=O)c1c(NC(=O)c2ccccc2NS(=O)(=O)c2ccc(C)cc2)sc(C)c1C,71
NC(=O)/C=C/c1ccco1,53
Cc1nnc(NC(=O)CSc2nccn2Cc2ccc3c(c2)OCO3)s1,58
CCCCCCCCCCCCCCCC[N+](C)(C)C,34*
